High-throughput results from PubChem.
TRHR PAM: allosteric enhancers of human TRH receptor. P34981. TRHR cells, fluo-8 calcium fluorescence, EC20 TRH enhancement. enhancement, % at 2 µM. actives 0.66% (n = 360,000). AID 493056; in the data active = enhancement above about 30%; also: 0% is about no effect
Target sequence (P34981 whole entry, looked up): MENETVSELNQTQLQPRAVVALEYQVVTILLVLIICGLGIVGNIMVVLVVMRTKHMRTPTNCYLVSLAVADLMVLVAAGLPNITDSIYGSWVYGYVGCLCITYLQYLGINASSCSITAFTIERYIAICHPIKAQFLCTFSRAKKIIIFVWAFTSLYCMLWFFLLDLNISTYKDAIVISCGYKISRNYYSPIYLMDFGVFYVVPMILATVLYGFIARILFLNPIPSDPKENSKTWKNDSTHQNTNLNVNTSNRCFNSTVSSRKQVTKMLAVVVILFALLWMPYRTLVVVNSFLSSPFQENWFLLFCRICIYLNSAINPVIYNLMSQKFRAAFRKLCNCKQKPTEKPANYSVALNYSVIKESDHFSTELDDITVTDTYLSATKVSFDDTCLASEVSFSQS
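Enhancer read-out: after compound pinning and an initial kinetic agonist-mode read, an EC20 of TRH (10 nM final) was injected and fluo-8 calcium signal (Ex 480/Em 530) followed at 1 s/cycle for 100 cycles in TRHR-expressing cells.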
D1 ag: human D1 receptor agonism. actives 1% (n = 360,000). HEK293 T-REx D1 cells, calcium flux, agonist mode. AID 504660. activation, % at 2 µM. P21728; also: 0% is about no effect
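Tetracycline-induced HEK293 TREx D1 cells, force-coupled to calcium signalling, were dye-loaded with a no-wash calcium kit. Compound was pin-added after a 10 s baseline. Fluorescence was read kinetically at 1 cycle/s for 180 s, with calcium rises flagged as agonism.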
D1 PAM: enhances dopamine response at the human D1 receptor; HEK293 TREx D1 cells, calcium flux, dopamine EC20 potentiation; potentiation, % at 10 µM; actives 0.036% (n = 360,000); AID 504651; in the data active = potentiation above about 30%; also: 0% is about no effect
TRHR agonist: activates the human TRH receptor. activation, % at 2 µM. AID 493084. TRHR cells, calcium flux fluo-8, FDSS agonist mode. actives 0.18% (n = 360,000). P34981; also: 0% is about no effect
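Agonist-mode FDSS calcium read (Ex 480/Em 530, 1 s cycles) in 1536-well TRHR cells with fluo-8 dye, after 10-cycle baseline and 23 nL compound addition; TRH at EC20 (10 nM final) added afterwards for the enhancer phase.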
D1 antagonist: human D1 dopamine receptor antagonism; P21728; HEK293 TREx D1 cells, calcium flux, dopamine EC80; active compounds read low; activity change, negative = inhibition, % at 10 µM; actives 3.2% (n = 360,000); in the data active = activity change below about -30%; also: % is scaled to controls: 0 for no effect and ±100 for the full control effect
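After overnight tetracycline induction at 30 C, force-coupled D1 HEK293 cells took up a no-wash calcium dye at room temperature. Compounds were added and monitored 180 s, and the response to EC80 dopamine was then recorded.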
An asterisk follows results filed as active. Only some compounds are listed: those with a hit (about 4.6% of all), similar ones and a draw of the others. Rule as the data show it, unless noted: active = activation above about 30%; inactive = the rest.

What do the screens show for `Cc1cc(-c2ccc(C(C)C)c(S(=O)(=O)NCCN3CCC(C)CC3)c2)on1`?
TRHR PAM: 25.0; D1 ag: 44.2*; D1 PAM: -6.4; TRHR agonist: -0.2; D1 antagonist: -29.5

What do the screens show for `C[C@H](NC(=O)C1(c2ccccc2)CCN(C(=O)OC(C)(C)C)CC1)C(=O)N[C@@H](C(=O)O)c1ccccc1`?
TRHR PAM: -3.1; D1 ag: 0.4; D1 PAM: -1.2; TRHR agonist: 0.1; D1 antagonist: 5.5

How did CC(C)Oc1ccc(C(CC(=O)NCCCN(C)C)c2ccc(F)cc2)cc1 (configuration not stated) do in these assays?
TRHR PAM: 2.1; D1 ag: 2.4; D1 PAM: -6.6; TRHR agonist: 0.4; D1 antagonist: -37.2*

Results for Cc1cccc(Cn2nnc(C(=O)Nc3cc(C)ccc3C)c2N)c1 ?
TRHR PAM: -10.4; D1 ag: 10.2; D1 PAM: 3.4; TRHR agonist: 0.2; D1 antagonist: 15.1

Results for O=C(Cc1cc(=O)[nH][nH]1)N/N=C/c1ccccc1Cl ?
TRHR PAM: -3.6; D1 ag: 3.1; D1 PAM: -4.2; TRHR agonist: 0.5; D1 antagonist: 13.3

Results for Cc1ccc(Cl)cc1NC(=O)c1nnn(Cc2ccccc2)c1N ?
TRHR PAM: 31.4*; D1 ag: 20.3; D1 PAM: 11.8; TRHR agonist: 2.3; D1 antagonist: 26.5

How did CCOc1ccccc1CNC(=O)c1ccc(NC(=O)N2CCSc3ncccc32)cc1 do in these assays?
TRHR PAM: 2.3; D1 ag: 2.8; D1 PAM: -2.9; TRHR agonist: 0.0; D1 antagonist: -7.4

What do the screens show for `Cn1c(-c2nonc2N)nc2ccccc21`?
TRHR PAM: -6.2; D1 ag: 2.9; D1 PAM: 0.6; TRHR agonist: 0.1; D1 antagonist: 6.5

How did Cc1cc(C)nc(/N=C(\N)Nc2ccc(SC(F)F)cc2)n1 do in these assays?
TRHR PAM: 0.0; D1 ag: 43.4*; D1 PAM: -6.9; TRHR agonist: 8.9; D1 antagonist: -49.1*

What do the screens show for `Nc1c(C(=O)Nc2ccc(Cl)c(C(=O)O)c2)sc2nc3c(cc12)CCCC3`?
TRHR PAM: -4.1; D1 ag: 13.0; D1 PAM: -7.8; TRHR agonist: 0.5; D1 antagonist: -61.5*

How did CC[N+](C)(C)CC/C=C1/c2ccccc2Sc2ccc(Cl)cc21 do in these assays?
TRHR PAM: 3.5; D1 ag: 0.4; D1 PAM: -3.0; TRHR agonist: -0.7; D1 antagonist: -16.9

Results for CCCNC(=O)C(=O)NCC(c1ccc2c(c1)OCO2)N1CCOCC1 (configuration not stated) ?
TRHR PAM: -7.8; D1 ag: 1.8; D1 PAM: 0.3; TRHR agonist: 0.9; D1 antagonist: -5.0

What do the screens show for `CC(C)(C)C(=O)NC(=S)NNC(=O)c1ccc(-c2ccccc2)cc1`?
TRHR PAM: -2.7; D1 ag: 262.4*; D1 PAM: 29.6; TRHR agonist: 58.4*

Results for COc1ccc(/C=C2\SC(=S)N(C(C)C(=O)NC3C=CS(=O)(=O)C3)C2=O)cc1 (configuration not stated) ?
TRHR PAM: -5.0; D1 ag: 1.8; D1 PAM: -9.6; TRHR agonist: -0.2; D1 antagonist: -26.7

How did Cc1ccc(NS(=O)(=O)c2cc(C(=O)N(C)C)ccc2C)cc1C do in these assays?
TRHR PAM: 17.3; D1 ag: 0.0; D1 PAM: 4.5; TRHR agonist: 0.1; D1 antagonist: -36.6*

Results for O=C(O)c1cccnc1C(=O)N1CCc2c([nH]c3ccccc23)C1C(F)(F)F (configuration not stated) ?
TRHR PAM: -4.7; D1 ag: 2.3; D1 PAM: 0.2; TRHR agonist: -1.5; D1 antagonist: 13.2

How did Cc1cccc(OCC(=O)N(Cc2ccc(C(C)(C)C)cc2)Cc2ccco2)c1 do in these assays?
TRHR PAM: -1.6; D1 ag: 11.2; D1 PAM: 1.4; TRHR agonist: 4.6; D1 antagonist: -10.1

How did Cc1cc(NC(=O)CSCC(=O)N(C)Cc2cccc(Cl)c2)no1 do in these assays?
TRHR PAM: -2.2; D1 ag: 3.2; D1 PAM: -10.6; TRHR agonist: -0.3; D1 antagonist: -18.3

What do the screens show for `COc1cc(Cl)c(C)cc1Nc1ncnc2c1nc1n2CCCC1`?
TRHR PAM: -4.2; D1 ag: -0.1; D1 PAM: -0.1; TRHR agonist: 0.2; D1 antagonist: 0.1

What do the screens show for `CN(/N=C/c1ccc(-c2ccc([N+](=O)[O-])cc2)o1)c1ccccc1`?
TRHR PAM: 1.4; D1 ag: 234.0*; D1 PAM: 9.6; TRHR agonist: 37.3*; D1 antagonist: -66.8*

How did C=CCc1ccc(OCC(O)CN2CCN(c3ccccc3)CC2)c(OC)c1 (configuration not stated) do in these assays?
TRHR PAM: -0.2; D1 ag: 13.8; D1 PAM: -11.3; TRHR agonist: -0.4; D1 antagonist: -30.9*

How did Cn1nnnc1SCCCNCc1cccc(OCc2ccc(F)cc2)c1 do in these assays?
TRHR PAM: 4.7; D1 ag: 149.8*; D1 PAM: 4.6; TRHR agonist: -0.4; D1 antagonist: -31.1*

How did CCOc1ccc(-n2cc(-c3ccccc3)c3c(N4CCN(c5ccccc5OC)CC4)ncnc32)cc1 do in these assays?
TRHR PAM: -5.8; D1 ag: -1.8; D1 PAM: -1.2; TRHR agonist: -0.4; D1 antagonist: -31.9*

How did CCN1CCN(c2ccccc2NC(=O)C(C)Oc2ccc(C(C)=O)cc2)CC1 (configuration not stated) do in these assays?
TRHR PAM: 7.1; D1 ag: -0.4; D1 PAM: -3.8; TRHR agonist: -0.4; D1 antagonist: -49.3*

Results for O=C(N/N=C/c1ccco1)C1(O)c2ccccc2-c2ccccc21 ?
TRHR PAM: -1.0; D1 ag: 1.5; D1 PAM: -1.4; TRHR agonist: -0.1; D1 antagonist: 11.9

How did CCc1ccc(/C=N/NC(=O)c2nnn(-c3nonc3N)c2C(C)C)cc1 do in these assays?
TRHR PAM: 40.8*; D1 ag: 142.4*; D1 PAM: 22.3; TRHR agonist: 25.2; D1 antagonist: 42.4

Results for COc1ccc(OC)c2c1sc(=NC(=O)C1CCCCC1)n2C ?
TRHR PAM: -4.7; D1 ag: 2.2; D1 PAM: -0.4; TRHR agonist: 0.2; D1 antagonist: -7.9

Results for COc1ccc(C(=O)c2sc3nc(-c4ccc(C)cc4)cc(C(F)(F)F)c3c2N)cc1 ?
TRHR PAM: -5.0; D1 ag: 90.1*; D1 PAM: -4.8; TRHR agonist: 7.3; D1 antagonist: -4.3

What do the screens show for `COc1ccc(CCNCC(O)Cn2c3ccccc3c3ccccc32)cc1OC` (configuration not stated)?
TRHR PAM: -7.0; D1 ag: 55.3*; D1 PAM: -4.8; TRHR agonist: 1.8; D1 antagonist: -18.9

How did CCc1ccc(-n2nc(CO)c(C(=O)NCc3cccs3)n2)cc1 do in these assays?
TRHR PAM: 0.9; D1 ag: 2.6; D1 PAM: -2.5; TRHR agonist: -0.9; D1 antagonist: 12.9

What do the screens show for `Cc1ccc(-n2ccnc(NCc3ccccc3)c2=O)cc1C`?
TRHR PAM: 9.0; D1 ag: 1.1; D1 PAM: -2.0; TRHR agonist: -0.4; D1 antagonist: -35.3*
